Sampled rows, rich in hits. Any-hit rate of the full collection: about 0.51%.
Epigenetic derep: regulators of epigenetic silencing causing reporter derepression in mouse cells. murine LDR cells, GFP reporter derepression, 30 h. Potency, µM (top dose mostly 53.9 µM), for the others: at the top dose GFP activation, most hits filed as activators. 0.2% of 280,000 active. AID 1865; also: % of control where 0% means no effect; nearly all actives have a fitted effect of over 60% in size
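Murine LDR cells carrying a silenced, genomically integrated CMV-driven GFP reporter were exposed to compound for 30 hours at 37 C. After PBS washes, GFP-positive cells (20–120 um objects) were counted by laser-scanning microplate cytometry.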
PINK1 expr mod: changes PINK1 expression; AID 624263; Potency, µM (top dose mostly 76.6 µM), for inactives: top-dose activation (PINK1 increase), actives largely listed as activators; PINK1 immunofluorescence, high-content cytometry, 24 h; 0.2% of 410,000 active; active = well fitted activation curve with a large enough effect; inconclusive = small, poorly fitted or top-dose-only effect; cell line not stated here; also: % of control where 0% means no effect; nearly all actives have a fitted effect of over 65% in size
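Measures PINK1 amount and localization on or inside mitochondria by immunofluorescence. Stable cells get compounds at 5 concentrations for 24 hours before fixation and staining; CCCP controls included.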
Vif-APOBEC3G blk: blocks the Vif interaction with human APOBEC3G; Q9HC16; HeLa A3G-eYFP + Vif (tagged APOBEC3G with the HIV-1 protein that degrades it), YFP fluorescence, overnight; Potency, µM (series often up to 46.1 µM), for inactives: top-dose activity, negative = active, usual class: inhibitors; 0.076% of 410,000 active; also: % is scaled to controls: 0 for no effect and ±100 for the full control effect; nearly all actives have a fitted effect of over 60% in size
Target sequence (Q9HC16 whole entry, looked up): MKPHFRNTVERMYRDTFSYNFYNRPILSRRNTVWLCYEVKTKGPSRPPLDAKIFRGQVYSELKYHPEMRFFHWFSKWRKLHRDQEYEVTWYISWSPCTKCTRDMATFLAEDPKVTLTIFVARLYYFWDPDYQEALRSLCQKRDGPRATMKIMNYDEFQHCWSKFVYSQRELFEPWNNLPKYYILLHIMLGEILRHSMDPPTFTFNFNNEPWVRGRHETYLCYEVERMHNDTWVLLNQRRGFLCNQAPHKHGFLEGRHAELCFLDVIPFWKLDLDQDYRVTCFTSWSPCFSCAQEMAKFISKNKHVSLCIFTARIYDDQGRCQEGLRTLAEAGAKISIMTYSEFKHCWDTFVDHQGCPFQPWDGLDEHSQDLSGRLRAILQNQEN
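HeLa cells stably expressing Vif and C-terminally eYFP-tagged A3G, seeded overnight at 37 deg C, then exposed to compound by pintool overnight at 37 deg C. Rise in yellow fluorescence (Ex 488/Em 500-530, Acumen) marks blocked Vif-driven A3G degradation.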
Vif-A3F inh: blocks the Vif interaction with APOBEC3F; HeLa A3F-eYFP + Vif (tagged APOBEC3F with the HIV-1 protein that degrades it), YFP fluorescence increase; 0.2% of 390,000 active; Potency, µM (doses to about 46.1 µM), without a hit: at the highest dose activity, negative = active; AID 602313; also: % of control where 0% means no effect; nearly all actives have a fitted effect of over 65% in size
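HeLa cells stably expressing Vif plus C-terminally eYFP-tagged A3F were seeded, incubated overnight at 37 deg C, dosed with compound, incubated overnight again at 37 deg C. Yellow fluorescence (Ex 488/Em 500-530) reported blocked Vif-mediated A3F-eYFP degradation.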
* marks the source's active call; other numbers are inactive results; ? = inconclusive; / = no result shown; [ ] = another dose, or the depositor's remark. Unless noted, calls follow the shape of the dose curve; as a rule, active = well fitted curve in the direction sought with a large enough effect; inconclusive = small, poorly fitted or top-dose-only effect, or another doubt; inactive = no such curve, though single readings can be large; an effect the other way counts as inactive or inconclusive. Potency is read from the fitted curve at half-maximal effect.

SMILES	Epigenetic derep	PINK1 expr mod	Vif-APOBEC3G blk	Vif-A3F inh
c1ccc(N=NC2=NN(c3ccccc3)CS2)cc1	/	2%	3%	4µM*
O=c1[nH]c2ccccc2nc1/C=C(\O)c1cccs1	22µM*	?	?	10µM*
CCC(Sc1nc(C)cc(C)n1)C(=O)NC1=NN=C(c2ccc(C)cc2)CS1 (stereo unspecified)	3%	14µM*	-15%	-18%
COc1ccc(NC(=O)c2cccc3ccccc23)cc1	/	6%	11µM*	0%
O=C(CCN1Cc2ccccc2OC(c2ccccc2F)C1)N1CCC(N2CCCC(O)C2)CC1 (stereo unspecified)	/	6%	/	/
COC1=C/C(=C/c2c(N)n3nc(-c4ccc(C)cc4)sc3nc2=O)C=CC1=O	?	0%	-18%	11µM*
Cc1c(C(=O)N2CC3CCC2C3)sc2ncnc(NCCc3ccccn3)c12 (stereo unspecified)	/	-1%	/	/
CCc1ccccc1NC(=O)c1cnn2c(C(F)(F)F)cc(-c3ccc(OC)c(OC)c3)nc12	13µM*	0%	3%	?
O=C(Cc1nc2ccccc2[nH]1)c1cccc([N+](=O)[O-])c1	0%	14µM*	-8%	-28%
Cc1ccc(C)c(C(=O)N2CCC(C3(c4ccccn4)NC(=O)N(CC4CCCO4)C3=O)CC2)c1 (stereo unspecified)	/	-1%	/	/
Cc1cc(C2=NNC(=NC3CC3)SC2)c(C)n1-c1ccccc1	0%	40µM*	1%	-2%
Oc1ccc(Cl)cc1C=Nc1ccccc1Br	-3%	-2%	1%	1%
COc1ccc(Cc2c(-c3ccccc3)nc3ccc(Br)cn23)c(C)c1	/	32µM*	-27%	/
Nc1c(C(=O)Nc2ccc(S(=O)(=O)N3CCCC3)cc2)sc2nc3ccc(OC(F)(F)F)cc3cc12	7.9µM*	?	?	22µM*
Cc1cc(=O)oc2cc(OCC(=O)N3c4ccccc4CC3C)ccc12 (stereo unspecified)	3%	5%	4µM*	0%
CC(C)C(NC(=O)c1ccccn1)c1nnc2n1CCN(Cc1ccc3ccccc3c1)CC2 (stereo unspecified)	/	-1%	/	/
CCN(CC)c1nc(C)c(C(=S)Nc2cc([N+](=O)[O-])ccc2Cl)s1	4%	9%	5%	11µM*
O=C(NN=Cc1ccc(N2CCOCC2)s1)c1ccc([N+](=O)[O-])cc1	/	16µM*	-1%	-6%
O=C(CSc1nc2ccc([N+](=O)[O-])cc2[nH]1)NC1CCCCCC1	0%	14µM*	-3%	-12%
C=C[C@@H]1CN2CC[C@@H]1C[C@@H]2[C@@H](O)c1ccnc2ccc(OC)cc12	-3%	/	/	/
CCN1CCN(C(=O)c2cnn(-c3ncc4c(n3)-c3ccccc3CCC4)c2COC)CC1	/	0%	/	/
Cc1ccc(S/C=C\C(=O)c2ccccc2)cc1	3%	13µM*	?	-7%
Cc1ccc(N=C2NC(=O)/C(=C\c3ccco3)S2)cc1	1%	4%	-6%	0%
Cc1ccc(N=C2NC(=O)/C(=C/c3cn(C)c4ccccc34)S2)cc1C	8%	5%	8.9µM*	?
Cc1ccc2nc(-c3ccccn3)c(NC3CCCC3)n2c1	0%	11%	0%	7.9µM*
SMILES	Epigenetic derep	PINK1 expr mod	Vif-APOBEC3G blk	Vif-A3F inh
COc1cc2c(NC3CCN(C)CC3)nc(N3CCCN(C)CC3)nc2cc1OCC1CCCCN1 (stereo unspecified)	/	0%	2%	/
CC(C)COc1ccc(C(=O)N/C(=C/c2cccc([N+](=O)[O-])c2)C(=O)O)cc1	0%	1%	10µM*	-9%
COc1ccc(CN2CCOc3ccc(C(O)c4cccnc4)cc3C2)c(F)c1 (stereo unspecified)	/	-1%	/	/
O=C(O)Cn1c2ccccc2c2nc3ccccc3nc21	/	1%	?	8.9µM*
Clc1ccc(-c2nnc(-c3ccccc3)c(-c3ccccc3)n2)cc1	3%	8%	-1%	17%
N#C/C(=C\c1ccc(OCc2ccccc2)cc1)C(=O)Nc1nc2c(s1)CCN(Cc1ccccc1)C2	2%	11%	1%	?
COc1ccccc1NC(=O)c1sc2nc(C)c(C(=O)Nc3ccc(C)cc3C)c(-c3ccc(C)o3)c2c1N	10%	0%	-4%	1%
CCOC(=O)/C=c1\s/c(=C\c2c(OC)ccc3ccccc23)c(=O)n1CC(=O)NCC1CCCO1 (stereo unspecified)	?	3%[38.3 µM]	10µM*	25µM*
CCN(CC)CCN(CC)c1ccc(/C=C/c2ccnc3ccccc23)cc1	/	0%	-12%	/
COc1cccc(C2(CC(=O)N3CCCOc4c(cccc4OC)C3)CC(=O)N(C)C2=O)c1 (stereo unspecified)	/	-1%	/	/
Nc1nc(-c2ccc(Cl)cc2)nnc1-c1ccc(Br)cc1	?	45µM*	-13%	?
FC(F)(F)c1ccccc1NC(=S)N1CCCC1	0%	-1%	0%	?
Cc1cc(C(F)(F)F)c(C#N)c(SCC(=O)Nc2nc3cc(Br)ccc3s2)n1	-3%	14µM*	?	?
CCOc1ccc2c(c1)/C(=C(\C(Cl)=C(Cl)Cl)[N+](=O)[O-])N2	0%	0%	?	?
O=C(NCC1CCCO1)c1cccc2c1C(=O)c1ccc(N3CCC(Cc4ccccc4)CC3)cc1S2(=O)=O (stereo unspecified)	/	-1%	?	25µM*
N#Cc1c(SCC(=O)Nc2ccc(Cl)cc2Cl)sc2c(O)cc(=O)[nH]c12	/	32µM*	-2%	-2%
CCOC(=O)c1c(CSc2nc(C)cc(C)c2C#N)n(C)c2cc(Br)c(OC(C)=O)cc12	1%	0%	0%	6%
Cc1cccc(NC(=S)NNc2ncc(C(F)(F)F)cc2Cl)c1	-3%	20µM*	-11%	-9%
COc1ccc(C(=O)N2CCC3(CC2)c2ccccc2[C@@H](NC(=O)c2ccccn2)[C@@H]3OC)c(O)c1	/	-1%	/	/
COc1cc(-c2cc(C)c3cccc(OC)c3n2)cc2c1OCCN(C(=O)CCn1nc(C)cc1C)C2	/	0%	/	/
Cc1cc2c(c(-c3ccc(Cl)cc3)c1)OC(CNC(=O)Cc1c(C)noc1C)C2 (stereo unspecified)	/	4%	/	/
N#C/C(=C/c1ccc(N2CCCCCC2)o1)c1cccc(F)c1	?	8.9µM*	?	5µM*
COC(=O)c1cc(NC(=O)c2cccc(Cl)c2)c(=O)oc1/C=C/Nc1cc(C)cc(C)c1	3.5µM*	/	/	/
Cn1c(SCC2CCCO2)nnc1C1CCN(Cc2ccco2)CC1 (stereo unspecified)	/	-1%	/	/
CC(=O)N[C@@H](CSC/C=C(\C)CCC=C(C)C)C(=O)O	6%	/	/	/
SMILES	Epigenetic derep	PINK1 expr mod	Vif-APOBEC3G blk	Vif-A3F inh
CC(O)(COc1ccccc1)c1ccc2c(c1)CN(Cc1cccn1-c1ccccn1)CCO2 (stereo unspecified)	/	0%	/	/
O=C(NCC1(N2CCOCC2)CCCC1)c1cnn(-c2nccc(-c3ccco3)n2)c1C1CC1	/	0%	/	/
CN1/C(=C\C(=O)Nc2ccc(Cl)cc2)C(C)(C)c2ccccc21	1%	?	3%	?
CCN(CC(=O)Nc1ccccc1-c1ccccc1)Cc1nc2ccccc2c(=O)[nH]1	4%	2%	7.1µM*	-1%
Oc1ccc(C=NNC(=S)Nc2ccc(F)cc2)c(O)c1	/	?	?	25µM*
CN(C)CCNC(=O)c1ccc2c(c1)NC(=O)C(CS(=O)(=O)Cc1cccc(Br)c1)N2 (stereo unspecified)	-1%	0%	6%	-8%
